Only some compounds are listed: those with a hit (about 21% of all), similar ones and a draw of the others.
MRP resist rev: reverses drug resistance mediated by MRP. differential viability (reversal), % at 10 µM. H69AR cells + 2 uM doxorubicin, CellTiter-Glo, 72 h. 0.04% of 85,000 active;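 active = viability drop by adding the cancer drug above about 55%, with treated viability meeting a 40% cutoff, limit read from the data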;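 also: larger differential means the compound sensitizes cells more to doxorubicin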
MRP-1 activ: MRP-1 activation. H69AR cells + doxorubicin, viability rescue, CellTiter-Glo. viability increase, % at 10 µM. 0.61% of 140,000 active. AID 799;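 active = viability gain under doxorubicin at or above a set limit, the compound median plus 3 SD, cut at about 4.7% in these data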;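 also: MRP-1 overexpressing cells given doxorubicin 25 µM after compound pretreatment; 18-22 h compound pretreatment then 72 h with doxorubicin before readout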
CYP2C9 activ: CYP2C9 (human) activation | recombinant CYP2C9, luciferin-H conversion, luminescence; stronger effect = higher value; factor 1 = untreated enzyme, 0 = blocked | P11712 | AID 1024 | 1.4% of 96,000 active | activation factor at 5 µM;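 active = activation factor of 2 or more for CYP2C9 at a 5 µM dose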
Target sequence (P11712 whole entry, looked up): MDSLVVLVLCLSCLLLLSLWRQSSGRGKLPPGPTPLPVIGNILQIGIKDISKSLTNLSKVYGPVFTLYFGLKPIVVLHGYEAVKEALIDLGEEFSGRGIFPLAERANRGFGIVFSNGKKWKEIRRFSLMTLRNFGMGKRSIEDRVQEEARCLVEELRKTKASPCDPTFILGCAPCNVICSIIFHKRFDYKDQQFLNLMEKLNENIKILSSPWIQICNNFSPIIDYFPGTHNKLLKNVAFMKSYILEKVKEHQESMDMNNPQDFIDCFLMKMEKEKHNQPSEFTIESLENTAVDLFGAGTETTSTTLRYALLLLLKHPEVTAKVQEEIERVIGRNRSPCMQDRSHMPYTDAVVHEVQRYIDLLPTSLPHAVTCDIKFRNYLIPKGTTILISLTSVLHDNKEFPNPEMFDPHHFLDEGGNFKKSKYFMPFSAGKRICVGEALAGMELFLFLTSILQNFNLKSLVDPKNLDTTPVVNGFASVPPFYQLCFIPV
CYP2C19 activ: increases human CYP2C19 enzyme activity; activation factor at 5 µM; 96,000 tested, under 10 active; P33261; recombinant CYP2C19, luciferin-H EGE luminescence; stronger effect = higher value; 0 = fully inhibited enzyme, 1 = untreated enzyme;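 active = activation factor of at least 2 at 5 µM in the primary screen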
CYP2C9 inh: blocks human cytochrome P450 2C9; CYP2C9 Supersomes, luciferin-H conversion, luminescence; 20% of 96,000 active; inhibition, % at 5 µM;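 active = blocking of liver enzyme CYP2C9 beyond about 50% at 5 µM, limit read from the data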
CYP2C19 inh: human CYP2C19 inhibition; P33261; CYP2C19 Supersomes, luciferin-H EGE luminescence, 30 min; inhibition, % at 5 µM; 21% of 96,000 active; AID 778;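 active = CYP2C19 inhibition above a set limit at 5 µM in the primary screen, cut at about 50% in these data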
A number is an active result; - = inactive; . = not tested or not shown.

SMILES	MRP resist rev	MRP-1 activ	CYP2C9 activ	CYP2C19 activ	CYP2C9 inh	CYP2C19 inh
CCCCCCN=C(C)c1c(O)n(CCCC)c(=O)[nH]c1=O	-	-	-	-	66	55
CC(C)CCNC(=O)c1c(N)n(CC2CCCO2)c2nc3ccccc3nc12 (configuration not stated)	.	-	-	-	95	61
CCOP1(=S)Oc2cc3c(cc2C(C(=O)OC)(C(F)(F)F)O1)OCO3 (configuration not stated)	-	-	-	-	89	98
O=C(COc1ccc(Br)cc1)N1CCN(Cc2ccncc2)CC1	-	-	-	-	63	83
CCCCC(C)C(OC(=O)CC(CC(=O)O)C(=O)O)C(CC(C)CC(O)CCCCC(O)CC(O)C(C)N)OC(=O)CC(CC(=O)O)C(=O)O (configuration not stated)	.	-	.	.	.	.
COc1ccc(OC)c(CN2CCN(C(=O)COc3cccc(C)c3)CC2)c1	-	-	-	-	-	62
COc1cccc(C2(O)CCSCC2CN(C)C)c1 (configuration not stated)	.	-	.	.	.	.
OC1(c2ccc(F)cc2)CC2CCC(C1)N2Cc1nnnn1C1CCCCC1 (configuration not stated)	-	-	-	-	-	50
CC12CN3CC(c4ccccc4)(CN(C1)C31CCCCC1)C2=O	-	-	-	-	-	-
Fc1ccc(C2NCCc3[nH]cnc32)cc1 (configuration not stated)	.	-	.	.	.	.
CCOc1cc(C2NCc3ccccc3-n3cccc32)ccc1O (configuration not stated)	-	-	-	-	75	61
OCCN1C2CCC1CC(O)(c1ccc(F)cc1)C2 (configuration not stated)	-	-	-	-	-	-
Cc1nn(Cc2ccccc2)c(Cl)c1C(=O)OC(C)C(=O)Nc1ccc(F)cc1Cl (configuration not stated)	.	-	.	.	.	.
CCC(=NCCCN(CC)CC)c1c(O)n(-c2ccccc2)c(=O)[nH]c1=O	-	-	-	-	-	-
O=C(COC(=O)Cc1ccccc1)Nc1ncc(Cl)cc1Cl	-	-	-	-	-	58
CC(C)N1C(=O)NC(=O)C2(Cc3cc([N+](=O)[O-])ccc3N(C)C2c2ccccc2)C1=O (configuration not stated)	.	-	.	.	.	.
O=C1Nc2ccccc2/C1=C/c1cnc[nH]1	.	-	-	-	92	99
O=C(COc1ccc2ccccc2c1)N1CCN(CC2CC3C=CC2C3)CC1 (configuration not stated)	-	-	-	-	-	-
CCC(C)NC(=O)c1c(N)n(CC2CCCO2)c2nc3ccccc3nc12 (configuration not stated)	-	-	-	-	-	-
O=C(CN1CC(c2ccccc2)CC1=O)NCc1ccc(F)cc1 (configuration not stated)	-	-	.	.	.	.
CCCCn1c(N)c(C(=O)NCCN2CCOCC2)c2nc3ccccc3nc21	-	-	-	-	-	-
CCCCn1c(O)c(C(C)=NCCCn2ccnc2)c(=O)[nH]c1=O	-	-	-	-	90	-
CC1CCC(C(C)C)C(OC(=O)COC(=O)c2ccccc2N)C1 (configuration not stated)	.	-	.	.	.	.
CN1CCc2nc(SCC(=O)OC(C)(C)C)c(C#N)cc2C1	-	-	-	-	-	71
Nc1c(C(=O)NCCc2ccccc2)c2nc3ccccc3nc2n1CCN1CCOCC1	-	-	-	-	97	67
SMILES	MRP resist rev	MRP-1 activ	CYP2C9 activ	CYP2C19 activ	CYP2C9 inh	CYP2C19 inh
COP(=S)(OC)SCN1C(=O)c2ccccc2C1=O	-	-	-	-	71	98
COc1ccccc1CN1CCN(C(=O)COc2cccc(C)c2)CC1	-	-	-	-	-	-
COc1ccc(C)cc1NC(=O)c1c(C)nn(Cc2ccccc2)c1Cl	.	4.8	.	.	.	.
COc1ccc(CCNC(=O)c2c(N)n(CCN3CCOCC3)c3nc4ccccc4nc23)cc1	-	-	-	-	50	-
CC1CCC(C(C)C)C(OP(N)(=O)c2ccccc2)C1 (configuration not stated)	-	-	-	-	65	83
CCCCn1c(O)c(C(C)=NCCCN(CC)CC)c(=O)[nH]c1=O	-	-	-	-	-	-
CC(Oc1ccc(-c2ccccc2)cc1)C(=O)O (configuration not stated)	-	-	-	-	-	-
N#Cc1c(/N=C/c2ccc(O)cc2O)sc2c1C1CCN2CC1	.	-	.	.	.	.
COC(=O)C1=C(N)Oc2c(c(=O)oc3ccccc23)[C@]12C(=O)N(C)c1ccccc12	-	-	-	-	68	68
Cc1cccc(OCC(=O)N2CCN(Cc3ccncc3)CC2)c1	.	-	-	-	88	92
Nc1c(C(=O)NCCN2CCOCC2)c2nc3ccccc3nc2n1Cc1ccco1	-	-	-	-	-	-
CC(C)C/C(=N/O)c1c[nH]c2ccccc12	-	-	-	-	59	77
CCN(CC)P(=O)(NC(=O)C(Cl)(Cl)Cl)N(CC)CC.[Cl-].[Cl-].[Cl-].[Nd+3]	-	-	-	-	90	-
COc1cccc(NC(=O)CN2CC(c3ccccc3)CC2=O)c1 (configuration not stated)	-	-	-	-	-	61
CC1(C)CC(n2[nH]c(=O)c3c2NC(=O)CSC3c2ccc(F)cc2)CCO1 (configuration not stated)	-	-	-	-	-	-
COC(=O)C1=C(N)OC(C)=C(C(C)=O)C12C(=O)N(C)c1ccccc12 (configuration not stated)	-	.	-	-	-	-

Source: PubChem (several laboratories)
